“And” between values parts separate entries of the source, which are not always exact repeats. Identical values can stand only once. More than one record can exist for a structure, and the calls need not agree. The source made the active and inactive calls. How the source made its calls: active means hit-call score of the fitted dose curve at least 0.9, where 1 is the maximum; inactive means score below 0.9.
Each molecule was assayed on Interleukin-8 (IL8), CXCL8 (gene 3576) (assay: BSK_LPS_IL8: BioMAP Diversity Plus: LPS Assay for Interleukin-8 (IL8) Biomarker Activity (AID 2283078)). Details: primary human HUVEC with PBMC; actives raise or lower the signal.
Procedure: BSK_LPS is a cell-based, multiplexed-readout assay that uses umbilical vein endothelium and peripheral blood mononuclear cells, a human vascular primary cell co-culture, with measurements taken at 24 hours after chemical dosing in a 96-well plate.BSK_LPS_IL8 is an assay component measured in the BSK_LPS assay. It measures IL-8 antibody related to regulation of gene expression using ELISA technology.Data from the assay component BSK_LPS_IL8 was analyzed into 1 assay endpoint. This assay endpoint, BSK_LPS_IL8, was analyzed with bidirectional fitting relative to DMSO as the negative control and baseline of activity. Using a type of binding reporter, gain or loss-of-signal activity can be used to understand changes in the signaling as they relate to the gene CXCL8. Furthermore, this assay endpoint can be referred to as a primary readout, because this assay has produced multiple assay endpoints where this one serves a signaling function. To generalize the intended target to other relatable targets, this assay endpoint is annotated to the cytokine intended target family, where the subfamily is interleukins.
The levels of cell surface (or secreted, indicated by the prefix "s") biomarker endpoints were measured by ELISA. Overt cytotoxicity to cells in confluent adherent cultures (all systems other than the BT system) was assessed by measuring total protein levels using sulforhodamine B (SRB) staining in parallel cultures at the time of biomarker measurements, indicated as SRB endpoints. For proliferation assays for adherent cell types, individual cell types are cultured at sub-confluence and relative cell numbers quantified by SRB staining at time points optimized for each system (48 h: 3C and CASM3C systems; 72 h: BT and HDF3CGF systems; 96 h: SAg system). SRB was performed by staining cells with 0.1% SRB after fixation with 10% TCA and reading wells at 560 nm.Viability and proliferation of PBMC (T cells) was quantified by Alamar Blue reduction for the SAg and BT systems. For PBMC viability (referred to as PBMC Cytotoxicity within the assay endpoint names), cells were plated (75,000/well in a 96-well plate) and then chemical samples added for 1 h before addition of activators, SEB and TSST-1 (20 ng/mL final concentration each). Cells were incubated for 90 h. Then, Alamar Blue (20 uL/well) (Invitrogen, Cat DAL1100) was added for 6 h, and the plates were read with a fluorescence microplate reader at 546/580 nm (excitation/emission). For PBMC proliferation, cells were plated and activated as above but incubated for only 16 h prior to addition of Alamar Blue. Plates were read after 6 h.

With `CCSC(C)CC1CC(=O)C(C(CC)=NOC/C=C/Cl)=C(O)C1` (stereo not given) as the molecule, how does the AC50 read?
The AC50 was 0.0903 µM (active).

Which outcome does the source give for `BrCCBr` here?
Its outcome is “inactive”.

How did the outcome turn out when `COP(=S)(OC)Oc1cc(Cl)c(Cl)cc1Cl` was run?
The outcome was “inactive”.

`O=c1[nH]c(=O)[nH]c(=O)[nH]1` was tested. Which outcome did it give?
The outcome was “inactive”.

Which outcome does the source give for `ClCC(Cl)CCl` here?
Its outcome is “inactive”.

For `O=C(OC1CCCCC1)c1ccccc1C(=O)OC1CCCCC1`, which AC50 is on record?
Its AC50 is 20.9 µM (active).

How did the outcome turn out when `Oc1c(I)cc(I)cc1I` was run?
Its outcome is “inactive”.

With `Nc1ccc(-c2ccc(N)c(Cl)c2)cc1Cl` as the molecule, how does the outcome read?
Its outcome is “inactive”.

How did the outcome turn out when `COC(=O)c1sccc1S(=O)(=O)NC(=O)Nc1nc(C)nc(OC)n1` was run?
The outcome was “inactive”.

With `CC(C)(C)CC(C)(C)c1ccc(O)cc1` as the molecule, how does the AC50 read?
The AC50 was 13.9 µM (active).

How did the outcome turn out when `Nc1ncc([N+](=O)[O-])s1` was run?
Its outcome is “inactive”.

For `CCOP(=S)(OCC)Oc1nc(Cl)c(Cl)cc1Cl`, which outcome is on record?
Its outcome is “inactive”.

For `CN(C)N=O`, which outcome is on record?
Its outcome is “inactive”.

For `COP(=S)(OC)Oc1c(Cl)cc(C)cc1Cl`, which outcome is on record?
Its outcome is “inactive”.

How did the AC50 turn out when `ClC1=C(Cl)[C@]2(Cl)[C@H]3[C@H]([C@H]4C=C[C@H]3C4)[C@@]1(Cl)C2(Cl)Cl` was run?
Its AC50 is 0.16 µM (active).

How did the AC50 turn out when `CC(=O)[O][Hg][c]1ccccc1` was run?
The AC50 was 6.47 µM (active).

`CCC(=O)C(CC(C)N(C)C)(c1ccccc1)c1ccccc1` (stereo not given) was tested. Which outcome did it give?
The outcome was “inactive”.

How did the AC50 turn out when `O=C(Nc1ccc2[nH]ccc2c1)c1cc2cc(F)ccc2n1Cc1cccc(F)c1` was run?
Its AC50 is 10.4 µM (active).

Which outcome does the source give for `O=S(=O)(c1ccc(Cl)cc1)c1ccc(Cl)cc1` here?
Its outcome is “inactive”.

With `CC(C)(OO)c1ccccc1` as the molecule, how does the outcome read?
Its outcome is “inactive”.

For `CC(C)(c1ccccc1)c1ccc(O)c(C(C)(C)c2ccccc2)c1`, which AC50 is on record?
Its AC50 is 12 µM (active).

Which AC50 does the source give for `COP(=S)(OC)Oc1ccc(Sc2ccc(OP(=S)(OC)OC)cc2)cc1` here?
Its AC50 is 3.97 µM (active).

For `O=C(O)C(Cl)(Cl)Cl`, which outcome is on record?
The outcome was “inactive”.

For `CC12CC1(C)C(=O)N(c1cc(Cl)cc(Cl)c1)C2=O` (stereo not given), which outcome is on record?
Its outcome is “inactive”.

Which results are given for `O=C(O)C(F)(F)C(F)(F)C(F)(F)C(F)(F)C(F)(F)C(F)(F)C(F)(F)C(F)(F)C(F)(F)C(F)(F)F`?
AC50: 33.8 µM (active) and 2.03 µM (active); outcome: inactive

How did the outcome turn out when `O=Cc1cccc(Oc2ccccc2)c1` was run?
Its outcome is “inactive”.

How did the outcome turn out when `NC(=O)O` was run?
Its outcome is “inactive”.

How did the outcome turn out when `COC[C@H](C)N(C(=O)CCl)c1c(C)csc1C` was run?
The outcome was “inactive”.

`Cc1ccccc1N` was tested. Which outcome did it give?
Its outcome is “inactive”.

How did the outcome turn out when `COc1cc(OC)nc(NC(=O)NS(=O)(=O)c2ncccc2C(=O)N(C)C)n1` was run?
The outcome was “inactive”.

Which outcome does the source give for `CCCCCCCCC(=O)NCc1ccc(O)c(OC)c1` here?
The outcome was “inactive”.

Which outcome does the source give for `CCOP(=S)(OCC)SCCS(=O)(=O)CC` here?
The outcome was “inactive”.

With `O=[N+]([O-])c1ccc2c3c(cccc13)CC2` as the molecule, how does the outcome read?
Its outcome is “inactive”.

For `CC(C)c1ccc(CO)cc1`, which outcome is on record?
Its outcome is “inactive”.

With `CCC(C)(C)c1ccc(O)c(C(C)(C)CC)c1` as the molecule, how does the AC50 read?
The AC50 was 28.1 µM (active).

How did the outcome turn out when `CC1(C)Cc2cccc(O)c2O1` was run?
The outcome was “inactive”.

With `ClC(Cl)=C(Cl)C(Cl)=C(Cl)Cl` as the molecule, how does the outcome read?
The outcome was “inactive”.

With `CCOP(=S)(OCC)Oc1ccc(S(C)=O)cc1` (stereo not given) as the molecule, how does the outcome read?
The outcome was “inactive”.

How did the AC50 turn out when `CCOC(=O)/C=C(C)/C=C/C[C@@H](C)CCCC(C)C` was run?
Its AC50 is 32.7 µM (active).

Source: PubChem BioAssay (EPA / NIEHS)
